Screens as filed in PubChem.
Hits are enriched below; roughly 10% of the tested compounds scored in any of these assays.
Mm-Cpn inhibitor – M. maripaludis TRiC chaperonin inhibition | purified Mm-Cpn ATPase, ADP Transcreener TR-FRET | Potency, µM (top dose mostly 76.9 µM), for inactives: top-dose activity, negative = inhibition, actives largely listed as inhibitors | 330,000 compounds, 0.031% hits; note: potency is the fitted concentration of half-maximal effect; nearly all actives have a fitted effect of over 80% in size
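Compound-treated chaperonin, 25 nM final, turns over 10 uM ATP at 37°C for 30 min following a 10 min preincubation; ADP generated competes with ADP-d2 for Eu-cryptate antibody, lowering FRET.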
PLK1 PBD inh – inhibitors of human PLK1 polo-box domain binding | P53350 | Plk1 PBD binding of FITC phosphopeptide, fluorescence polarization | Potency, µM, for inactives: max response, negative = inhibition, actives largely listed as inhibitors | 360,000 compounds, 2.8% hits | AID 720504; note: potency is the fitted concentration of half-maximal effect; series mostly up to about 57 µM; nearly all actives have a fitted effect of over 65% in size
Target sequence (P53350 whole entry, looked up, the tested form may be a part): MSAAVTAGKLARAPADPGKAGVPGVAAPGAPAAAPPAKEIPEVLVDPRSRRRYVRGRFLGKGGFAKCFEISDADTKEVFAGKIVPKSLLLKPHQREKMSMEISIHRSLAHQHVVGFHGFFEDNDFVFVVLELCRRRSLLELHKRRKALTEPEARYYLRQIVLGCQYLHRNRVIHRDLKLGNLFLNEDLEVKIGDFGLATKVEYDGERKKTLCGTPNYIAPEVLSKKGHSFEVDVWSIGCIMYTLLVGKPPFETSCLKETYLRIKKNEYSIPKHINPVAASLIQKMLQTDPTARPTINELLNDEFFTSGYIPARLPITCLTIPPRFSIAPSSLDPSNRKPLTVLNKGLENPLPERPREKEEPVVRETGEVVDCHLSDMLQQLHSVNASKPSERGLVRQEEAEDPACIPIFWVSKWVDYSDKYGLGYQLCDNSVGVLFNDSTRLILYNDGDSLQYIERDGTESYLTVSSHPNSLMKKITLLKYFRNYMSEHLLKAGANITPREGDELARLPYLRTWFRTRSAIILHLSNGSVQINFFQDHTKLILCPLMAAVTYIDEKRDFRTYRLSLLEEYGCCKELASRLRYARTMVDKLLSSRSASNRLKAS
CCT chaperon mod – changes cytosolic chaperonin activity. 360,000 compounds, 0.3% hits. activity change, % (test concentration not listed), hits read low. purified chaperonin ATPase assay, HTRF ADP detection, 30 min. AID 651819; in the data active = activity change below about -30%
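ATPase activity: ADP formed was measured by HTRF Transcreener (665/615 nm ratio) after 30 min at 37 deg C with 10 uM ATP. Compounds screened at one 76 uM concentration against 40 or 20 nM TRiC in Tris pH 7.4/KCl/MgCl2/DTT buffer.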
Sfp PPTase inh – blocks B. subtilis Sfp PPTase activity; Q9F4F7; Biochemical Sfp PPTase activity, qHTS; Potency, µM, without a hit: largest response in the series, negative = inhibition, usual class: inhibitors; 310,000 compounds, 3.5% hits; AID 1490;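 note: the enzyme is Sfp with the accession as filed and its product quenches rhodamine fluorescence; potency is the fitted concentration of half-maximal effect; 0% = enzyme reaction without inhibitor and -100% = no enzyme wells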
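With Hepes-Na pH 7.6 buffer containing 10 mM MgCl2, Sfp (15 nM) modified BHQ-2-YbbR (12.5 uM) using rhodamine-CoA (5 uM). Two reads 30 minutes apart at 525/598 nm yielded each well's rate.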
G9a inh – inhibitors of human histone lysine methyltransferase G9a; Q96KQ7; 350,000 compounds, 8.8% hits; Potency, µM (doses to about 102 µM), inactives show top-dose activity, negative = inhibition, usual class: inhibitors; G9a H3K9 monomethylation, AlphaScreen, 2 h; note: potency is the fitted concentration of half-maximal effect; nearly all actives have a fitted effect of over 75% in size
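Readings reflect AlphaScreen signal from monomethyl-H3K9 antibody detection. HMT at 20 nM; substrate b-H3K9 500 nM; cofactor SAM 20 uM; 2 h RT reaction; compounds tested as titrations in qHTS with 15 min preincubation.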
VDR inhibitor – vitamin D3 receptor (human) inhibition; P11473; AID 504847; Potency, µM, for inactives: max response, negative = inhibition, most hits filed as inhibitors; VDR-SRC2-3 peptide fluorescence polarization, 2 h; 400,000 compounds, 0.93% hits; note: potency is the fitted concentration of half-maximal effect
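FP read-out; VDR + SRC2-3 coactivator peptide; 23 nl compound by pintool; 2 h RT incubation; reagents held at 4 deg C, protected from light.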
Numbers without * were called inactive; ? = inconclusive; / = not tested or not shown; [ ] = another dose, or the depositor's remark. Unless noted, calls come from the whole dose curve; as a rule, active = well fitted curve in the direction sought with a large enough effect; inconclusive = small, poorly fitted or top-dose-only effect, or another doubt; inactive = no such curve, though single readings can be large; an effect the other way counts as inactive or inconclusive. Unless noted, % is set by controls: 0 for no effect and ±100 for the full control effect.

SMILES	Mm-Cpn inhibitor	PLK1 PBD inh	CCT chaperon mod	Sfp PPTase inh	G9a inh	VDR inhibitor
COc1ccc2sc(SCCCS(=O)(=O)O)[n+](CCCS(=O)(=O)[O-])c2c1	-2%	-19%	1	4.5µM*	?	?
Cc1ccc2cc(CCNC(=O)c3ccco3)c(=O)[nH]c2c1	1%	-4%	-7	3%	?	17%
CC1CN(c2ccc([N+](=O)[O-])c(NCCOc3ccccc3)c2)CC(C)N1 (stereo unspecified)	3%	-8%	0	-5%	?	-16%
CCOC(=O)c1c(C)oc2c1c1c(c3ccccc32)OCN(CCCC(=O)O)C1	1%	11µM*	-1	-6%	8.9µM*	89µM*
c1csc(CNc2nc(-c3cccs3)nc3ccccc23)c1	-17%	-1%	-1	-13%	20%	-4%
COc1ccc(Nc2ncc3c(n2)CCN(Cc2ccc(Br)s2)C3)c(OC)c1	/	/	/	/	13µM*	1%
NC(=S)N/N=C/c1ccc(-c2ccc([N+](=O)[O-])cc2)o1	1%	24µM*	-10	3.5µM*	22µM*	?
O=C(CSc1ccccc1)Nc1ccccc1C(=O)O	/	-11%	-1	5%	-1%[59 µM]	-3%
COc1ccc(NCc2nn(CC(=O)c3ccc(Br)cc3)c3[n+]2CCCCC3)cc1	-2%	-17%	-1	-23%	35µM*	-20%
CCN(CC)CCCNC(=O)CNC(=S)N(CCCN1CCOCC1)Cc1cccs1	-1%	19µM*	-1	10%	-23%	-3%
O=C1C2CCC(C2)[C@@H]2CCCCN12 (stereo partly specified)	/	/	/	12%	29%[135 µM]	-1%
CC(C)c1ccc(NC(=O)CSC2=Nc3ccccc3C3=NC(CCC(=O)NCc4cccs4)C(=O)N23)cc1 (stereo unspecified)	/	/	/	/	10%[59 µM]	3%
COC(=O)/C(=N/Nc1ccccc1C)N1CCCc2ccccc21	-2%	-6%	-5	-17%	35µM*	2%
Cc1cccc(NC(=O)N2CCC3(CC2)Oc2ccccc2C(=O)N3Cc2ccccc2F)c1C	/	/	/	/	12%[59 µM]	-2%
COc1ccccc1NC(=O)CN1CCCN(S(=O)(=O)c2ccc(Br)cc2)CC1	/	/	/	/	-5%[59 µM]	9%
COc1cccc(CNC(=O)CSc2ncc(S(=O)(=O)c3ccc(Br)cc3)c(=O)[nH]2)c1	/	/	/	/	-4%[59 µM]	-5%
C[n+]1nc(Nc2ccccc2)sc1-c1ccc(C(=O)O)cc1	0%	/	/	10%	-5%[12.7 µM]	/
Cc1sc2nc(C3CC3)nc(SCC(=O)N3c4ccccc4CC3C)c2c1C (stereo unspecified)	0%	-10%	-3	2%	-22%	-4%
O=C1c2ccccc2C(=O)N1CCSc1ccccc1	0%	27µM*	-2	16%	66%	-2%
Cc1ccccc1-c1cncnc1Nc1ccccc1	/	/	/	-9%	4%[0.501 µM]	45µM*
O=C1[C@H]2[C@H]3[C@H](O)[C@H](O)C/C(=N/OCc4ccccc4)[C@H]3CC[C@@H]2C(=O)N1Cc1ccc2c(c1)OCO2	/	/	/	20%	/	/
Cc1ccc(OCC(=O)NNC(=O)c2ccc(NC(=O)C3CC3)cc2)c(C)c1	?	-6%	1	5%	66%	0%
C#CCN(Cc1ccco1)C(=O)c1cc(COc2ccc(F)cc2Cl)on1	-8%	-3%	-2	13µM*	/	-1%
COCCNC(=O)CSc1nc(-c2ccccc2)[nH]c1-c1ccc(OC)cc1	/	/	/	/	-4%[59 µM]	-19%
Cc1nnsc1C(=O)NNc1ccc(C(C)(C)C)cc1	0%	1%	0	-2%	1.8µM*	?
SMILES	Mm-Cpn inhibitor	PLK1 PBD inh	CCT chaperon mod	Sfp PPTase inh	G9a inh	VDR inhibitor
COc1ccc(S(=O)(=O)N(Cc2nc(-c3ccc(Cl)cc3)no2)C2CCCCC2)cc1	/	/	/	/	1%[59 µM]	9%
COc1cc(C2C3=C(Nc4ncnn42)c2ccccc2CC3)cc(OC)c1OC (stereo unspecified)	0%	-12%	-1	-11%	32µM*	2%
Cc1ccc(-c2nnc(-c3cccc(Br)c3)o2)cc1	1%	27µM*	2	18%	11%[59 µM]	?
CCCOc1ccccc1OCC(=O)Nc1cccc(S(=O)(=O)NC2=NCCC2)c1	-1%	-1%	-2	/	-42%	-7%
S=C(Nc1cccc(Cl)c1)N(CCCN1CCCC1)Cc1cccn1Cc1ccc(Cl)cc1	1%	-7%	-2	63µM*	35µM*	-14%
Cc1cc(C)cc(NC(=O)CSc2oc(-c3cccs3)nc2S(=O)(=O)c2ccc(Br)cc2)c1	/	/	/	/	5%[59 µM]	0%
COc1cc(C(=S)N2CCOCC2)cc(OC)c1OC(=O)Cc1ccc(F)cc1	-3%	7.5µM*	0	45µM*	3.2µM*	?
Cc1ccc(-c2nnc(Nc3ccc(F)cc3)c3ccccc23)cc1S(=O)(=O)NC(C)C	/	/	/	/	5%[59 µM]	-24%
C#CCOCCOCCOCCNc1nc(N2CCOCC2)nc(N2CCN(C(=O)[C@H]([C@@H](C)CC)n3cc(CCCCN)nn3)CC2)n1	-1%	4%	0	-5%	50µM*	-4%
Nc1c(C(=O)Nc2ccccc2Cl)nnn1Cc1cccc(Cl)c1	/	/	/	/	-7%[59 µM]	-6%
COc1ccc(Nc2nc(C)cc(C)c2C(N)=O)c(OC)c1	-2%	-1%	0	40µM*	-5%[59 µM]	-13%
Cc1ccc(CCNC(=O)CSCc2nc(-c3ccc(C)cc3)oc2C)cc1	/	/	/	/	6%[59 µM]	-11%
COc1ccc2c(CC(=O)OCC(=O)Nc3ccc4c(c3)OCO4)coc2c1	-3%	17µM*	-18	3%	?	18µM*
COc1ccc(C)cc1Nc1n[n+](-c2ccccc2)c(-c2c(Cl)cccc2Cl)s1	0%	-11%	1	?	40µM*	-23%
COc1cc(/C=C2/CC/C(=C/c3ccc(O)c(OC)c3)C2=O)ccc1O	-2%	?	-2	?	?	-9%
CCOC(=O)c1ccc(NC(=O)CSc2nc(-c3ccc(F)cc3)cc(C(F)(F)F)c2C#N)cc1	/	/	/	/	-24%[59 µM]	-5%
CSc1oc(-c2ccco2)nc1S(=O)(=O)c1ccccc1	-1%	-25%	-2	-7%	32µM*	-1%
